# Source: PubChem BioAssay (Tox21)
# Results filed as inconclusive are left out. A number with no mark means an inactive call. Active and inactive are the calls of the source. Unless noted, calls follow the shape of the dose curve; as a rule, active = well fitted activation curve with a large enough effect in the repeat runs; inconclusive = weak or mixed curves; inactive = no such curve, though single readings can be large or run the other way.
# Test system: not listed separately
# Assay: qHTS assay to identify small molecule agonists of the estrogen related receptor (ERR) signaling pathway (AID 1224820)
# Details: ERR reporter cell line, luciferase agonist mode; series mostly up to 46.1 µM; activation: at the top concentration
# Summary of the method: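 ERR reporter cell line (from NTP), 2,000 cells/well, incubated 6 h before compound addition, then 18 h at 37 C. Luminescence measured 30 min after One-Glo reagent at room temperature.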
# % is scaled to controls: 0 for no effect and ±100 for the full control effect.
row,Compound,activation [%]
1,O=c1cc(N2CCOCC2)oc2c(-c3ccccc3)cccc12,-75.6
2,O=C(CCCCCN1CCN(c2ccccc2-c2ccccc2)CC1)NC1CCCc2ccccc21 (stereo not given),-65.3
3,C[C@]12C=CC(=O)C=C1CC[C@@H]1C2=CC[C@]2(C)[C@@H](C(=O)CN3CCN(c4cc(N5CCCC5)nc(N5CCCC5)n4)CC3)CC[C@@H]12,-44.7
4,C=CCN1CCc2c(cc(O)c(O)c2Br)[C@@H](c2ccccc2)C1,-64.7
5,CC(C)[C@H](NC(=O)OCc1ccccc1)C(=O)N[C@H](C=O)Cc1ccccc1,-34.6
6,NS(=O)(=O)C#Cc1ccccc1,-88.9
7,CCN(CC)CC#CCOC(=O)C(O)(c1ccccc1)C1CCCCC1 (stereo not given),-30.4
8,O=[N+]([O-])c1ccc(CNc2nc(NCc3cccc(C(F)(F)F)c3)nc3nc[nH]c23)cc1,-67.9
9,O=C(CCSCc1ccco1)NNC(=O)N1Cc2ccccc2Oc2ccc(Cl)cc21,-54.3
10,CCCc1c(-c2ccc(O)cc2)nn(-c2ccc(O)cc2)c1-c1ccc(O)cc1,-23.5
11,CCOC(=O)N1CCN(/[N+]([O-])=N/Oc2ccc([N+](=O)[O-])cc2[N+](=O)[O-])CC1,-80.9
12,NC(N)=NCc1cccc(I)c1,-56.7
13,Cc1ccccc1/C=C/C1=NCCN1,-25.7
14,COC(=O)C1=C(C)NC(C)=C([N+](=O)[O-])C1c1ccccc1C(F)(F)F (stereo not given),-33.2
15,Clc1ccc(N2CCN(Cc3cc4ccccn4n3)CC2)cc1,-63.1
16,O=c1oc(Cl)c(Cl)c2ccccc12,-25.9
17,O=C(Nc1ccc2c(c1)CCN(Cc1ncn[nH]1)C2)c1ccccc1-c1ccc(C(F)(F)F)cc1,-48.6
18,COc1ccccc1N1CCN(CCCCNC(=O)c2ccc3ccccc3c2)CC1,-52.8

# Test system: estrogen-related receptor alpha (ERRalpha) with PGC-1alpha coactivator, human
# Assay: qHTS assay to identify small molecule antagonists of the estrogen related receptor signaling pathway with the pleiotropic PPARgamma coactivator (PGC) (AID 1224821; calls by dose curve; also: nearly all actives have a fitted effect of over 50% in size; also: potency is read from the fitted curve at half-maximal effect;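 as to activity change, negative = inhibition: lower luminescence signal means antagonism of PGC/ERR signalling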)
# Details: ERR/PGC reporter cell line, luciferase, antagonist mode; series mostly up to 46.1 µM; activity change, negative = inhibition: at the top concentration
# Summary of the method: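 PGC/ERR reporter cell line, plated 6 h before compound addition, then exposed 18 h at 37 °C. Luciferase activity read by luminescence 30 min after One-Glo addition; decrease indicates antagonism.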
Compound,Potency,"activity change, negative = inhibition [%]"
CC[n+]1c(/C=C/C=C2/N(C)c3ccccc3C2(C)C)sc2ccccc21,0.492 µM (active),
C[C@@H](N)C1CCC(C(=O)Nc2ccncc2)CC1 (stereo not given in full),14.4 µM (active),
CNC(=O)[C@H]1O[C@@H](n2cnc3c(NCc4cccc(I)c4)ncnc32)[C@H](O)C1O (stereo not given in full),,94.8
COc1cccc(OC)c1OCCNCC1COc2ccccc2O1 (stereo not given),,-21.2
COc1cccc(OC)c1OCCNCC1CSc2ccccc2O1 (stereo not given),,-14.6
CCCCCCCC/C=C\CCCCCCCC(=O)NCCc1ccc(O)c(O)c1,,41.9
CCCCCCCCCCC(C)(C)C(=O)Nc1c(OC)cc(OC)cc1OC,,-10.9
